# Measured values reported in paper PMC7862700, “An all-to-all approach to the identification of sequence-specific readers for epigenetic DNA modifications on cytosine”.
# Assays:
# Experiment in all cases: DAPPL (digital affinity profiling via proximity ligation, sequencing); 10 mM Tris-HCl pH 7.5, 50 mM NaCl, 1 mM DTT, 4% glycerol, room temperature, 30 min; GST-TFs on glutathione beads, 16-mer random dsDNA library, 0.1% formaldehyde crosslink after washing; high values mean tight binding
# FLI1 = biological target: T1, FLI1 (Homo sapiens, UniProt Q01543 1-452); details: protein: recombinant; tags: N-terminal GST; dsDNA, one strand shown
# T1 sequence: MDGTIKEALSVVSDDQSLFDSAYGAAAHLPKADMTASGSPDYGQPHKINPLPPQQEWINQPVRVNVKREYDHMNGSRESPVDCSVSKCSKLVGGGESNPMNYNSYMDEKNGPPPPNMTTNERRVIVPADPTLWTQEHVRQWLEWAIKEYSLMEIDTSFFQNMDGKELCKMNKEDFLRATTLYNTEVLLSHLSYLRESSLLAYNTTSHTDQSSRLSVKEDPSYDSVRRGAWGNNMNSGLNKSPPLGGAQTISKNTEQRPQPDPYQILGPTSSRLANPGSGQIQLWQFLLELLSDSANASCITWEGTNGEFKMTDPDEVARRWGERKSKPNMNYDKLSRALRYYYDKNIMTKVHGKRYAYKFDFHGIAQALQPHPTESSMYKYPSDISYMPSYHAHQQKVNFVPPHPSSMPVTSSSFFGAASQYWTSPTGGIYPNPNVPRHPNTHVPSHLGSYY
# How it was run: (§1)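 Sequencing on an Illumina NextSeq500 followed washing, crosslinking with 0.1% formaldehyde, proximity ligation (BsaI/T4 ligase, 1 h, 37 °C) and PCR amplification of pools that had been incubated for 30 min at room temperature with 200 nmole of a random double-stranded 16-mer DNA library in Tris/NaCl/DTT/glycerol buffer. Each pool held DNA-barcoded human transcription factors, expressed in yeast as GST fusions and captured on glutathione beads, plus a tag-only sample. Binding signal is a hexamer's read frequency for a factor divided by its frequency in the tag-only sample.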
# ELK1 = biological target: T2, ELK1 (Homo sapiens, UniProt P19419 1-428); details: protein: recombinant; tags: N-terminal GST; dsDNA, one strand shown
# T2 sequence: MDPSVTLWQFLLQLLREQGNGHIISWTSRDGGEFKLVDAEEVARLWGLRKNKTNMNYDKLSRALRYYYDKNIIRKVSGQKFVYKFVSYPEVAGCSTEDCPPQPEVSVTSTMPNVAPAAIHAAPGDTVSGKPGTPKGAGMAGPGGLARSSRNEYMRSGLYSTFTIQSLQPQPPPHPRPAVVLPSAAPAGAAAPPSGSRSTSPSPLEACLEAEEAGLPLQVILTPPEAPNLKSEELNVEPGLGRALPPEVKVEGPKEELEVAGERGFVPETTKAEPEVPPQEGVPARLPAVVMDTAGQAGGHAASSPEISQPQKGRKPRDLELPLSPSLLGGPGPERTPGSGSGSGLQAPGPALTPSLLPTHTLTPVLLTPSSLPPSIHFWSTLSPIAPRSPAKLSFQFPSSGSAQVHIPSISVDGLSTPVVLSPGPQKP
# How it was run: as §1
# GABPA = biological target: T3, GABPA (Homo sapiens, UniProt Q06546 1-454); details: protein: recombinant; tags: N-terminal GST; dsDNA, one strand shown
# T3 sequence: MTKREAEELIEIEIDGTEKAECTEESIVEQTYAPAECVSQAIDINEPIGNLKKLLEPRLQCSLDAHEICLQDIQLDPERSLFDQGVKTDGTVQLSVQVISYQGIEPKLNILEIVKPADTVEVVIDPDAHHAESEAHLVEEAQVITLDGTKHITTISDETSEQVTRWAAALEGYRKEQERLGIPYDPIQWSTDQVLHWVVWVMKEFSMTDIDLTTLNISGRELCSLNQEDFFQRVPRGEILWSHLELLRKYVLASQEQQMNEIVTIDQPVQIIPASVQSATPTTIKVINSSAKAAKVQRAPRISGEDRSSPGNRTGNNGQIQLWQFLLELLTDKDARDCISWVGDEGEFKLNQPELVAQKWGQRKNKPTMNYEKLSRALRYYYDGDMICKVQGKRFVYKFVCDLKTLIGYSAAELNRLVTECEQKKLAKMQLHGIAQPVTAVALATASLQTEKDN
# How it was run: as §1
# ERG = biological target: T4, ERG (Homo sapiens, UniProt P11308 1-479); details: protein: recombinant; tags: N-terminal GST; dsDNA, one strand shown
# T4 sequence: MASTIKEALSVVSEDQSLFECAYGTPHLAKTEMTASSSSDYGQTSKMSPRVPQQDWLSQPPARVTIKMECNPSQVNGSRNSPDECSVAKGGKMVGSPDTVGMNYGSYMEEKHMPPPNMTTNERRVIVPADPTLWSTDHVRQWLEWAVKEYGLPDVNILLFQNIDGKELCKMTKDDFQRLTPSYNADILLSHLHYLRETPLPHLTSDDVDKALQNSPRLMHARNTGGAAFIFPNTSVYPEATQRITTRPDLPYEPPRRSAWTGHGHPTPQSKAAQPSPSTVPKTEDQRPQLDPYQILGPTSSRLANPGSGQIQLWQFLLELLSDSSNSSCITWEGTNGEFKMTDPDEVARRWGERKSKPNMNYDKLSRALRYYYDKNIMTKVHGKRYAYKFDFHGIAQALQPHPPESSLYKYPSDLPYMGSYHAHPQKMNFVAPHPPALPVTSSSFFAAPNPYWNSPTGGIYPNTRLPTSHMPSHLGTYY
# How it was run: as §1
# ELF1 = ELF1 (Homo sapiens, UniProt P32519 1-619); details: protein: recombinant; tags: N-terminal GST; dsDNA, one strand shown
# Chain of ELF1 (P32519 whole entry): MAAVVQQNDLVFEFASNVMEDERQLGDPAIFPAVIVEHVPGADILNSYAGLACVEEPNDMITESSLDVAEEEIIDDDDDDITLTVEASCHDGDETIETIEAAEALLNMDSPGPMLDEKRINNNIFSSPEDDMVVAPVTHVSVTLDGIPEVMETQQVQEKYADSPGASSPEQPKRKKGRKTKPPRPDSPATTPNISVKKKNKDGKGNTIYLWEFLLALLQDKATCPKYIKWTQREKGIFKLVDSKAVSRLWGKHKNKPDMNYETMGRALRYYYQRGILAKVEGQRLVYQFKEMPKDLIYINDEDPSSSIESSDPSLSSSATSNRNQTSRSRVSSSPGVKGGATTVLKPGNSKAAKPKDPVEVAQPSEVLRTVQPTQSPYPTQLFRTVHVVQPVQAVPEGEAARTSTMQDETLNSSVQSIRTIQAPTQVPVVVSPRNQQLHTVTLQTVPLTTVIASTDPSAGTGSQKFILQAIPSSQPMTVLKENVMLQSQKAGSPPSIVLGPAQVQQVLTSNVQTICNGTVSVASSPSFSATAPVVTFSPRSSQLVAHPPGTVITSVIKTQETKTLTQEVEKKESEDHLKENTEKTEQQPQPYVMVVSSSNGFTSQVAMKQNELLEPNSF
# How it was run: as §1
# EHF = biological target: T5, EHF (Homo sapiens, UniProt Q9NZC4 1-300); details: protein: recombinant; tags: N-terminal GST; dsDNA, one strand shown
# T5 sequence: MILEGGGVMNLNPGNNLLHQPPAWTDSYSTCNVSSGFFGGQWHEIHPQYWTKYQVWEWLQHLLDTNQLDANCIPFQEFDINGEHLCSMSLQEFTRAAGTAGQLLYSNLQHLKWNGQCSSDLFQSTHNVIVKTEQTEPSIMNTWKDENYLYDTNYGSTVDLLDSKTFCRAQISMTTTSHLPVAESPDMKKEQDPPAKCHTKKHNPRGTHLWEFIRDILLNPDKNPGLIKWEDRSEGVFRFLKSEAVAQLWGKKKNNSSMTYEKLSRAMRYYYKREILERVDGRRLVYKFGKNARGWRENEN
# How it was run: as §1
# SPI1 = SPI1 (Homo sapiens, UniProt P17947 1-270); details: protein: recombinant; tags: N-terminal GST; dsDNA, one strand shown
# How it was run: as §1
# SPIB = SPIB (Homo sapiens, UniProt Q01892 1-262); details: protein: recombinant; tags: N-terminal GST; dsDNA, one strand shown
# Chain of SPIB (Q01892 whole entry): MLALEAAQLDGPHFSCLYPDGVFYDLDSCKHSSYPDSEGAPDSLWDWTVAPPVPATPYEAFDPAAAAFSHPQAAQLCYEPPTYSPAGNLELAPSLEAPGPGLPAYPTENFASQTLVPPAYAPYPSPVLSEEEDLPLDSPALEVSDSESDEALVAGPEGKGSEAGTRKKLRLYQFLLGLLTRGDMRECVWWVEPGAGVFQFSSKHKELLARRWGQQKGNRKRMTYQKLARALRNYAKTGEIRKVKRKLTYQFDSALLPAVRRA
# How it was run: as §1
# ELK3 = biological target: T6, ELK3 (Homo sapiens, UniProt P41970 1-407); details: protein: recombinant; tags: N-terminal GST; dsDNA, one strand shown
# T6 sequence: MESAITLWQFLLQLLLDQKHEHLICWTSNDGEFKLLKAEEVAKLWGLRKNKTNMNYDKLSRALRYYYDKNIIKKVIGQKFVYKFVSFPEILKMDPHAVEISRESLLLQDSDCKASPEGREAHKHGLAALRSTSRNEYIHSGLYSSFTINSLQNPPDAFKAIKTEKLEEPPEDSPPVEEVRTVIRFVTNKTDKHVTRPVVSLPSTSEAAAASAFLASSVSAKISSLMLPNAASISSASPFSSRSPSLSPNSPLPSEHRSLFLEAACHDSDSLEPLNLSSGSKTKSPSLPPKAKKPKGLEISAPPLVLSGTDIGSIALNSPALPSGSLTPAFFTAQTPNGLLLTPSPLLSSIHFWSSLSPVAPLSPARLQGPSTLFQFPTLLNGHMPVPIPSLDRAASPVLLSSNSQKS
# How it was run: as §1
# FEV = biological target: T7, FEV (Homo sapiens, UniProt Q99581 1-238); details: protein: recombinant; tags: N-terminal GST; dsDNA, one strand shown
# T7 sequence: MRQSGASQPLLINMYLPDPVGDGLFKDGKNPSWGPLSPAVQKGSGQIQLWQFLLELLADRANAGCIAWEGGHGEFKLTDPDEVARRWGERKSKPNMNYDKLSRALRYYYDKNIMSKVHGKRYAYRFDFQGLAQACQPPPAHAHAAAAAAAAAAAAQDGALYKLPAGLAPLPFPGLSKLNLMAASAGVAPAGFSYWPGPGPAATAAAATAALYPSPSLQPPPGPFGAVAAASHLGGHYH
# How it was run: as §1
# ETV5 = ETV5 (Homo sapiens, UniProt P41161 1-510); details: protein: recombinant; tags: N-terminal GST; dsDNA, one strand shown
# Chain of ETV5 (P41161 whole entry): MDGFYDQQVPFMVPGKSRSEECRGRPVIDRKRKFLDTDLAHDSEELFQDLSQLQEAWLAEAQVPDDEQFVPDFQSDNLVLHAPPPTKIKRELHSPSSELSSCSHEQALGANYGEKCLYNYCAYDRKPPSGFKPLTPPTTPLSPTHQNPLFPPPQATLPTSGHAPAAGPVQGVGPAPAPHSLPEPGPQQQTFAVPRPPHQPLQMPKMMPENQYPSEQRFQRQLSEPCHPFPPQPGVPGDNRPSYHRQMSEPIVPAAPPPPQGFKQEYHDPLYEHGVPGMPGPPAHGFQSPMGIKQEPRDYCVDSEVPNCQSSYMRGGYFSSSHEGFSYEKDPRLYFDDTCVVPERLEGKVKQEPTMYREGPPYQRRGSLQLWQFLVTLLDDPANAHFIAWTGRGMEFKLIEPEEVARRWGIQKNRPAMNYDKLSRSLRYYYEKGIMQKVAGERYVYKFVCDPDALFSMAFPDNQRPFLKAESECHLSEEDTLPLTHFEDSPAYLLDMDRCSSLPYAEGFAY
# How it was run: as §1
# HSF1 = HSF1 (Homo sapiens, UniProt Q00613 1-529); details: protein: recombinant; tags: N-terminal GST; chain copies: 3; dsDNA, one strand shown
# Chain of HSF1 (Q00613 whole entry): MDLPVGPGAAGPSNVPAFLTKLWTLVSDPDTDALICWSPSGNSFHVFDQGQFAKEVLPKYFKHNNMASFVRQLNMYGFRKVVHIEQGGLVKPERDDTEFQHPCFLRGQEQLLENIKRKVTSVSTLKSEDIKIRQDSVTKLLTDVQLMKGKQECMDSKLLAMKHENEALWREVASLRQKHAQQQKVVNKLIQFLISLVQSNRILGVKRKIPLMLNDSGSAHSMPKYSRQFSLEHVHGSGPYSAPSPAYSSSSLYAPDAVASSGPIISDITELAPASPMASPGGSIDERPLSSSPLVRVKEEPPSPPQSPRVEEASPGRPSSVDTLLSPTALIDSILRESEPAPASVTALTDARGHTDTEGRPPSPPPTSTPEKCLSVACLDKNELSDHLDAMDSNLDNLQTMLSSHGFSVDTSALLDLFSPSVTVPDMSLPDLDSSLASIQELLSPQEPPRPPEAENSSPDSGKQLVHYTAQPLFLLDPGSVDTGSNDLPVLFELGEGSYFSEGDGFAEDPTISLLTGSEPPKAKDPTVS
# How it was run: as §1
# SPIC = biological target: T8, SPIC (Homo sapiens, UniProt Q8N5J4 1-248); details: protein: recombinant; tags: N-terminal GST; dsDNA, one strand shown
# T8 sequence: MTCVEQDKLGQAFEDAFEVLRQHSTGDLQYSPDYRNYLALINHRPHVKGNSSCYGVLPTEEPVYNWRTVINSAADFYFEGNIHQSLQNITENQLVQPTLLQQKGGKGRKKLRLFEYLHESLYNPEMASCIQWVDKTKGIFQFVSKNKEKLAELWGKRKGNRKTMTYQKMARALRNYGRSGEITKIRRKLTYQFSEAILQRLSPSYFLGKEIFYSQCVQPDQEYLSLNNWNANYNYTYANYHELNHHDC
# How it was run: as §1
# ELF4 = ELF4 (Homo sapiens, UniProt Q99607 1-663); details: protein: recombinant; tags: N-terminal GST; dsDNA, one strand shown
# Chain of ELF4 (Q99607 whole entry): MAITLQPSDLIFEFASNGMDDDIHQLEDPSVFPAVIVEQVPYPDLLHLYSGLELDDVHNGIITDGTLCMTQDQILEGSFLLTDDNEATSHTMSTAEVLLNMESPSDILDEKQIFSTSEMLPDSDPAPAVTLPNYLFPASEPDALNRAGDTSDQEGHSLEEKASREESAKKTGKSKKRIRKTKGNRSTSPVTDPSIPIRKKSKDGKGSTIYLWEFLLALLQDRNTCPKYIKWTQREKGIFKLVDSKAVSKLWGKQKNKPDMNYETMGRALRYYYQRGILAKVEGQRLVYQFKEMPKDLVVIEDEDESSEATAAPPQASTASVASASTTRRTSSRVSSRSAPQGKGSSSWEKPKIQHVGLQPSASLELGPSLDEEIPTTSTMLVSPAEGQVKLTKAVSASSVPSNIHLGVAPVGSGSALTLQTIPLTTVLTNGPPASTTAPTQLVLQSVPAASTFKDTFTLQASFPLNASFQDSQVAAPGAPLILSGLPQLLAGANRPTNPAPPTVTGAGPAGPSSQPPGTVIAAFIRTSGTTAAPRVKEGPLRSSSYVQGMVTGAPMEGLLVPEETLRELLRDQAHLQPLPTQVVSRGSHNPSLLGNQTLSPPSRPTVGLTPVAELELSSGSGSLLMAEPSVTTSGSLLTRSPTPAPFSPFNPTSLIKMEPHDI
# How it was run: as §1
# ELK4 = biological target: T9, ELK4 (Homo sapiens, UniProt P28324-2 1-405); details: protein: recombinant; tags: N-terminal GST; dsDNA, one strand shown
# T9 sequence: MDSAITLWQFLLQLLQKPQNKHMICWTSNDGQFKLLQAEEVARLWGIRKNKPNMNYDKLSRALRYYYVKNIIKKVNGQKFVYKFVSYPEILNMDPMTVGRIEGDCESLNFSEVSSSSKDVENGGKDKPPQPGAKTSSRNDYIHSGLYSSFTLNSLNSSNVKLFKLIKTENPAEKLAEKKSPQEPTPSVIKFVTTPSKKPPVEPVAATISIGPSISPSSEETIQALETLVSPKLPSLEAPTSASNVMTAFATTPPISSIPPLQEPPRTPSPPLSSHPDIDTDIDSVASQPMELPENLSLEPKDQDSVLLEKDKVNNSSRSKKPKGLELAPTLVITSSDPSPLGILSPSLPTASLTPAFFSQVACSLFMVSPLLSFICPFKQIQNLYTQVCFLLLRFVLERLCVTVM
# How it was run: as §1
# ETV2 = biological target: T10, ETV2 (Homo sapiens, UniProt O00321 1-342); details: protein: recombinant; tags: N-terminal GST; dsDNA, one strand shown
# T10 sequence: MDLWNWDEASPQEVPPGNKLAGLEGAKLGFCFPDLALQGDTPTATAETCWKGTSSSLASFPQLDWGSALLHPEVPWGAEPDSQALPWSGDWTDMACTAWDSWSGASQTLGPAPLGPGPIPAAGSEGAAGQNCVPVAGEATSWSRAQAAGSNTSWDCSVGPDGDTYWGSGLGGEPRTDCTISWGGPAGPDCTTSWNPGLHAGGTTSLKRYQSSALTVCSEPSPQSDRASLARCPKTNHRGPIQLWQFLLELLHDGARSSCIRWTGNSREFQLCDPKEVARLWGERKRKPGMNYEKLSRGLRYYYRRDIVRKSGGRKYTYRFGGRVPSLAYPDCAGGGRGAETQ
# How it was run: as §1
# ELF3 = biological target: T11, ELF3 (Homo sapiens, UniProt P78545 1-371); details: protein: recombinant; tags: N-terminal GST; dsDNA, one strand shown
# T11 sequence: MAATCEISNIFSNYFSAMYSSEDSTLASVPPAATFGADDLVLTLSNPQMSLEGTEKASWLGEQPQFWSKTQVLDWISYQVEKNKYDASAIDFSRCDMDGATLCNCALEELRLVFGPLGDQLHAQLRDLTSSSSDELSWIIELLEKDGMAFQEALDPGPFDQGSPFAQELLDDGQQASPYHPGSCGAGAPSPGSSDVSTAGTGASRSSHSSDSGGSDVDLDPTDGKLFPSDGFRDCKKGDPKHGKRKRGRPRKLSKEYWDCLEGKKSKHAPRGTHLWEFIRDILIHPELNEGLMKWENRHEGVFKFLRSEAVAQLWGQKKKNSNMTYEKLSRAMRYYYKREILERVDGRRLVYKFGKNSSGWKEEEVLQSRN
# How it was run: as §1
# CRX = CRX (Homo sapiens, UniProt O43186 1-299); details: protein: recombinant; tags: N-terminal GST; dsDNA, one strand shown
# Chain of CRX (O43186 whole entry): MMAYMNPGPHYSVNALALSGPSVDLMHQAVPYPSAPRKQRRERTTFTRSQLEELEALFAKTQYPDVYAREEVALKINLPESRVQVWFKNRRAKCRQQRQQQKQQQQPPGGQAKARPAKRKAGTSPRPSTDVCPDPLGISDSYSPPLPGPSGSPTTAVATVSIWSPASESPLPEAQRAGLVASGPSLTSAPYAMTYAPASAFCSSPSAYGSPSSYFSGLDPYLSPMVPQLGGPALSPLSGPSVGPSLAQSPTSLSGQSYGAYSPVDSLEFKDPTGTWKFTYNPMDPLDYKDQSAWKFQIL
# How it was run: as §1
# ETV1 = ETV1 (Homo sapiens, UniProt P50549 1-477); details: protein: recombinant; tags: N-terminal GST; dsDNA, one strand shown
# Chain of ETV1 (P50549 whole entry): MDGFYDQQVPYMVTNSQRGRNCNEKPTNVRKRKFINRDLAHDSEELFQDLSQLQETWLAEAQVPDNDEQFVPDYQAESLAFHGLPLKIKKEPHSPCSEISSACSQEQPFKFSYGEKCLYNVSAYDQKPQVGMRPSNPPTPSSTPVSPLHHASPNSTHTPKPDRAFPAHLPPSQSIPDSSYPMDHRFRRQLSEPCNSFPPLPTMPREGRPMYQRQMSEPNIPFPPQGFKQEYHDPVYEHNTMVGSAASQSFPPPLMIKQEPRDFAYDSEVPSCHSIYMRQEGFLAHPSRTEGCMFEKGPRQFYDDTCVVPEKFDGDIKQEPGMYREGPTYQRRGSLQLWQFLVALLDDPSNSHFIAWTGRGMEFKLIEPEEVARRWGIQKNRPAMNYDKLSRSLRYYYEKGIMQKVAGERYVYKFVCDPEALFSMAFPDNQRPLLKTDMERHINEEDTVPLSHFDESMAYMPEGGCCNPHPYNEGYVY
# How it was run: as §1
sequence,measurement,setting,value
TCGCCC,binding signal,FLI1,"1.34 fold enrichment (6-mer frequency, TF over GST control)"
same,binding signal,ELK1,"1.4 fold enrichment (6-mer frequency, TF over GST control)"
same,binding signal,GABPA,"1.3 fold enrichment (6-mer frequency, TF over GST control)"
same,binding signal,ERG,"1.27 fold enrichment (6-mer frequency, TF over GST control)"
same,binding signal,ELF1,"1.31 fold enrichment (6-mer frequency, TF over GST control)"
same,binding signal,EHF,"1.27 fold enrichment (6-mer frequency, TF over GST control)"
same,binding signal,SPI1,"1.29 fold enrichment (6-mer frequency, TF over GST control)"
same,binding signal,SPIB,"1.25 fold enrichment (6-mer frequency, TF over GST control)"
same,binding signal,ELK3,"1.27 fold enrichment (6-mer frequency, TF over GST control)"
same,binding signal,FEV,"1.3 fold enrichment (6-mer frequency, TF over GST control)"
same,binding signal,ETV5,"1.24 fold enrichment (6-mer frequency, TF over GST control)"
same,binding signal,HSF1,"1.09 fold enrichment (6-mer frequency, TF over GST control)"
same,binding signal,SPIC,"1.49 fold enrichment (6-mer frequency, TF over GST control)"
same,binding signal,ELF4,"1.23 fold enrichment (6-mer frequency, TF over GST control)"
same,binding signal,ELK4,"1.19 fold enrichment (6-mer frequency, TF over GST control)"
same,binding signal,ETV2,"1.19 fold enrichment (6-mer frequency, TF over GST control)"
same,binding signal,ELF3,"1.22 fold enrichment (6-mer frequency, TF over GST control)"
same,binding signal,CRX,"1.07 fold enrichment (6-mer frequency, TF over GST control)"
same,binding signal,ETV1,"1.26 fold enrichment (6-mer frequency, TF over GST control)"
